Neddyl block = inhibitors of human cullin neddylation; P61081+Q13564; TR-FRET cullin neddylation, biochemical; calls only at 25 µM; hit rate 0.58% among 360,000; AID 651699; in the data active = inhibition above about 36%
LEDGF integ inh = blocks HIV-1 LEDGF/p75-dependent DNA integration | AID 743269 | inhibition, % at 3.7 µM | hit rate 0.64% among 370,000 | TR-FRET IN-LEDGF/p75 DNA integration, Eu/Cy5;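 active = inhibition above the screen-wide mean plus 3 SD, cut at about 13% in these data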;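 also: signal is the Cy5 over europium emission ratio at 671 and 618 nm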
MBD2 inh = blocks human MBD2 binding to methylated DNA; hit rate 0.31% among 370,000; inhibition, % at 4.4 µM; TR-FRET, MBD2 binding to methylated oligonucleotide; Q9UBB5; in the data active = inhibition above about 13%
Target sequence (Q9UBB5 whole entry, looked up): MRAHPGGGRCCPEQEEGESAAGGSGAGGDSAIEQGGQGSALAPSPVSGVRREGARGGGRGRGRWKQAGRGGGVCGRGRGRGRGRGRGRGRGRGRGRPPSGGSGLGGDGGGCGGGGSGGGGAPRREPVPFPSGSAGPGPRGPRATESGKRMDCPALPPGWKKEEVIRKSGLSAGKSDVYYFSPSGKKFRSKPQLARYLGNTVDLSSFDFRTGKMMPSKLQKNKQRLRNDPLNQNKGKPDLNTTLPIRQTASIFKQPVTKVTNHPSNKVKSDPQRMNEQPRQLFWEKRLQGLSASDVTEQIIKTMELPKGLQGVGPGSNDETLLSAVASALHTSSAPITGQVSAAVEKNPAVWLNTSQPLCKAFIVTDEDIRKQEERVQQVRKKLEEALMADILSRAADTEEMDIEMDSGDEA
UHRF1 MBD2 ctr = human UHRF1 methylated DNA binding inhibitors; inhibition, % at 4.4 µM; hit rate 0.75% among 370,000; AID 687016; UHRF1 binding to methylated oligo, TR-FRET; Q96T88;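 also: UHRF1 SRA domain binding a hemimethylated CpG hairpin DNA probe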
Rin1 Abl inh = human Rin1-Abl interaction inhibition | P00519+Q13671 | TR-FRET Rin1/Abl binding, biochemical | inhibition, % at 7.35 µM | hit rate 0.4% among 360,000; in the data active = inhibition above about 5%, passing the limit was not always enough
proKLK7 act = activates the human kallikrein-7 zymogen; hit rate 0.9% among 370,000; purified proKLK7, EDANS-DABCYL substrate fluorescence; 100% is mature enzyme control, 0% vehicle; activation, % at 7 µM; AID 652039;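 active = activation above the mean of all tested compounds plus 3 SD, computed per campaign excluding outliers beyond control limits, cut at about 13% in these data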
Target sequence (P49862 whole entry, looked up): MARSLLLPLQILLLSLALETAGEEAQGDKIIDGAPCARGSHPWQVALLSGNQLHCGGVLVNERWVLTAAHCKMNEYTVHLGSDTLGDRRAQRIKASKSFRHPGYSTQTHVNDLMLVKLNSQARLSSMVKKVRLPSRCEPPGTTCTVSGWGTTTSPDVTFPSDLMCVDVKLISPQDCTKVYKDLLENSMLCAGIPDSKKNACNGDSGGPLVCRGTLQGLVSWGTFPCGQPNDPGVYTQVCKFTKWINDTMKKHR
UHRF1 DNA bind = inhibits human UHRF1 binding to methylated oligonucleotide, MBD2 counter-screen; shares compounds with MBD2 inh; TR-FRET; inhibition, % at 4.4 µM; hit rate 25% among 1,000; AID 720530;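 also: UHRF1 SRA domain binding a labeled hemimethylated CpG hairpin DNA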
MBD2 confirm = confirmation of human MBD2-DBD methylated oligonucleotide binding inhibitors; shares compounds with MBD2 inh; TR-FRET MBD2-DBD binding to methylated oligonucleotide; inhibition, % at 4.4 µM; hit rate 26% among 1,000; in the data active = inhibition above about 14%
Of the large screens only hits and unclear results are named; the others gave an inactive call (follow-up assays come after a bar, where shown). A selection: hits, their analogues and other compounds. The true share with any hit is near 3.1%. Rule as the data show it, unless noted: active = inhibition above about 21%; inactive = the rest.

O=C(CCS(=O)(=O)c1cc2c(cc1Cl)NC(=O)CO2)NCCc1ccccc1	MBD2 inh 31 | UHRF1 DNA bind inactive | MBD2 confirm inactive
Oc1cc(Nc2cccnc2)cc2cccnc12	none
COc1ccccc1N(C(=O)c1snc(C(N)=O)c1N)C(C(=O)NC1CCCC1)c1ccc(N(C)C)cc1 (configuration not stated)	none
COc1ccc(C)cc1NC(=O)c1cccc(C(=O)Nc2cc(C)ccc2OC)c1	MBD2 inh 74.0 | UHRF1 DNA bind inactive | MBD2 confirm inactive
CC12CCC(C/C1=N\N=C1\NC(=O)/C(=C\c3ccc(Cl)cc3)S1)C2(C)C (configuration not stated)	MBD2 inh 13 | UHRF1 DNA bind inactive | MBD2 confirm inactive
Cc1oc2ccc(O)cc2c1C(=O)c1ccc(Br)cc1	MBD2 inh 16.1 | UHRF1 DNA bind inactive | MBD2 confirm inactive
CCOc1c(CNc2nnnn2C)cccc1OC	none
O=C(COc1c(Br)cc(Br)c2cccnc12)N1CCCCC1	none
Cc1ccc(NC(=S)N(CCCN2CCN(C)CC2)Cc2cccs2)cc1	MBD2 inh 16.3, UHRF1 MBD2 ctr 25.2 | UHRF1 DNA bind inactive | MBD2 confirm inactive
CC(=O)Nc1ccc(NC(=O)C(C)OC(=O)C2(c3ccc(Cl)cc3)CCCC2)cc1 (configuration not stated)	MBD2 inh 18.6, UHRF1 MBD2 ctr 25.1 | UHRF1 DNA bind inactive | MBD2 confirm inactive
O=C(OCc1cc(=O)n2c(n1)sc1ccccc12)c1ccc2c(=O)n3c(nc2c1)CCC3	MBD2 inh 22.0, UHRF1 MBD2 ctr 39.4 | UHRF1 DNA bind 26.6 | MBD2 confirm 22.3
N#Cc1ccc(CSc2nnc(NC(=O)C3CCCO3)s2)cc1 (configuration not stated)	MBD2 inh 17, UHRF1 MBD2 ctr 24 | UHRF1 DNA bind inactive | MBD2 confirm inactive
O=C(Nc1ncc2c(n1)CC(c1cccc(Cl)c1)CC2=O)c1ccco1 (configuration not stated)	MBD2 inh 52.2, UHRF1 MBD2 ctr 85.8 | UHRF1 DNA bind inactive | MBD2 confirm inactive
COc1ccc(S(=O)(=O)NCc2ccncc2)cc1NC(=O)c1ccccc1	MBD2 inh 15.8, UHRF1 MBD2 ctr 32.6 | UHRF1 DNA bind inactive | MBD2 confirm inactive
COC(=O)c1sc(N)nc1C(C)(C)C	none
Cc1ccc(C(=O)N/C(=C\c2ccccc2)C(=O)OCc2ccccc2)cc1	MBD2 inh 14 | UHRF1 DNA bind inactive | MBD2 confirm inactive
CN(CC(=O)Nc1ccc(N2CCOCC2)cc1)C(=O)CCNC(=O)c1ccccc1Cl	MBD2 inh 14 | UHRF1 DNA bind inactive | MBD2 confirm inactive
CCc1nc2ccc(C(=O)N3CCN(c4ccccc4)CC3)cc2nc1CC	none
CSCCC(NC(=O)/C(=C/c1ccco1)NC(=O)c1ccc(Br)o1)C(=O)O (configuration not stated)	none
COc1ccc(CCNCC(O)COc2cccc(C(C)=O)c2)cc1OC (configuration not stated)	MBD2 inh 17, UHRF1 MBD2 ctr 25 | UHRF1 DNA bind inactive | MBD2 confirm inactive
O=C(Cn1nc(-c2ccccc2Cl)ccc1=O)Nc1ccccc1-c1ccccc1	MBD2 inh 43 | UHRF1 DNA bind inactive | MBD2 confirm inactive
CCOC(=O)c1[nH]c2ccc(OC)cc2c1NC(=O)c1ccc(OC)c(OC)c1	MBD2 inh 15.2 | UHRF1 DNA bind inactive | MBD2 confirm inactive
COc1ccc2sc3ccccc3c(=O)c2c1	none
CC1(C)CC(=O)C2=C(C1)OC(N)=C(C#N)C21CCN(C(=O)OCc2ccccc2)CC1	none
CC(C)NC(=O)Cn1c(SCC(=O)c2ccc(F)cc2)nc2ccccc21	MBD2 inh 14.0, UHRF1 MBD2 ctr 21.8 | UHRF1 DNA bind inactive | MBD2 confirm inactive
COC(=O)N1CC(=O)N(OC)C1c1ccc(Cl)cc1Cl (configuration not stated)	MBD2 inh 15, UHRF1 MBD2 ctr 25 | UHRF1 DNA bind inactive | MBD2 confirm inactive
CN1CCC(N2CCN(C3CN(Cc4cn(Cc5cccc(C(F)(F)F)c5)nn4)S(=O)(=O)C3)CC2)CC1 (configuration not stated)	MBD2 inh 14.5, UHRF1 MBD2 ctr 22.7 (no result: Rin1 Abl inh) | UHRF1 DNA bind inactive | MBD2 confirm inactive
Cc1ccc(C)c2[nH]c(=O)c(CN(CCN3CCOCC3)Cc3nnnn3CC3CCCO3)cc12 (configuration not stated)	MBD2 inh 18 | UHRF1 DNA bind inactive | MBD2 confirm inactive
Cc1ccc(C2C3=C(CC(C)(C)CC3=O)Nc3n[nH]c(C)c32)cc1 (configuration not stated)	none (not shown: Neddyl block)
O=C(Nc1ccc2c(c1)OCO2)c1cccs1	MBD2 inh 40 | UHRF1 DNA bind inactive | MBD2 confirm inactive
COC(=O)CC#C[C@@H](C)[C@H](NS(=O)(=O)c1ccc(C)cc1)C(C)(C)C	none (no result: Neddyl block, Rin1 Abl inh)
FC(F)c1nc2ccccc2[nH]1	none
CCOC(=O)CNC(=O)c1ccc(C#CC2(O)CCCCC2)cc1	none
Cc1oc2cc3oc(=O)c4c(c3cc2c1C)CCC4	none
Cc1ccccc1NC(=O)CSc1nnc(-c2ccco2)c(-c2ccco2)n1	none (no result: LEDGF integ inh, MBD2 inh, UHRF1 MBD2 ctr, proKLK7 act)
O=C(/C=C/c1ccc(-c2ccccc2[N+](=O)[O-])o1)c1ccco1	MBD2 inh 14, UHRF1 MBD2 ctr 34 | UHRF1 DNA bind inactive | MBD2 confirm inactive
Cc1ccccc1-c1nc2ccccc2c(=O)n1/N=C/c1ccc([N+](=O)[O-])cc1	MBD2 inh 15 | UHRF1 DNA bind inactive | MBD2 confirm inactive
COCCCn1c(=N)c(C(=O)NCc2ccc3c(c2)OCO3)cc2c(=O)n3cccc(C)c3nc21	none
O=[N+]([O-])c1ccc(NN=Cc2cc(Br)ccc2O)nc1	MBD2 inh 18 | UHRF1 DNA bind inactive | MBD2 confirm inactive
CCC(=O)c1ccc(OCC(=O)OC(C)C(=O)NCc2ccc3c(c2)OCO3)cc1 (configuration not stated)	MBD2 inh 79 | UHRF1 DNA bind inactive | MBD2 confirm inactive
CC1=C(C(=O)N(C)C)CC(CC(=O)NC(c2ccccc2)c2ccccc2)C(=O)N1Cc1ccc(F)cc1 (configuration not stated)	MBD2 inh 13.5, UHRF1 MBD2 ctr 23.7 | UHRF1 DNA bind inactive | MBD2 confirm inactive
CC(C)CNc1ncnc2c1sc1nc(N3CCOCC3)c3c(c12)CC(C)(C)OC3	none
CSc1ccc(CN(C)CC(=O)NC(C)c2ccccc2)cc1 (configuration not stated)	MBD2 inh 18.6 | UHRF1 DNA bind inactive | MBD2 confirm inactive
Cc1cc(C(=O)CSCCCn2c(=O)[nH]c3ccccc32)c(C)n1C	none
